From PubChem BioAssay (EPA / NIEHS)
Results filed as inconclusive are left out. Calls of active or inactive are those of the source. The calls were made as follows, unless noted: active = hit-call score of the fitted dose curve at least 0.9, where 1 is the maximum; inconclusive = response in the unintended direction; inactive = score below 0.9.

Columns and labels:
[1] = TOX21_p53_BLA_p2_viability: Viability Assessment in the Tox21 HCT-116 p53 Agonism Beta-lactamase Assay, Phase 2 (AID 2283591);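 also: compound exposure lasted 16 h at 37 °C; actives lower the ATP signal meaning cytotoxicity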
How it was run: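 HCT116 p53-bla cells, 4000/well, dosed after 5 h plating (217-fold dilution of DMSO stocks) and incubated 16 h at 37C. Viability taken as cellular ATP by CellTiter-Glo luminescence after 30 min RT; signal loss marks cytotoxicity.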

[2] = TOX21_p53_BLA_p3_viability: Viability Assessment in the Tox21 HCT-116 p53 Agonism Beta-lactamase Assay, Phase 3 (AID 2283593);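 also: cells exposed to compound for 16 h before reading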
How it was run: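 HCT116 cells, 4000/well, dosed 5 h after plating by pin transfer (217-fold dilution from DMSO stock) and incubated 16 h at 37C, 5% CO2. Viability read as ATP luminescence with CellTiter-Glo after 30 min at room temperature.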

[3] = TOX21_p53_BLA_p4_viability: Viability Assessment in the Tox21 HCT-116 p53 Agonism Beta-lactamase Assay, Phase 4 (AID 2283597);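 also: hits lower the luminescence signal meaning cytotoxicity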
How it was run: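 In this multiplexed secondary endpoint, HCT116 cells (4000 per well, compound at 5 h, 16 h treatment) received CellTiter-Glo after the beta-lactamase read. Luminescence after 30 min RT reflects ATP, and falling signal marks cytotoxicity.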

[4] = target: Cellular tumor antigen p53 (Homo sapiens) (UniProt P04637); assay: TOX21_p53_BLA_p5_ratio: Tox21 HCT-116 p53 Agonism Beta-lactamase Assay, Ratio, Phase 5 (AID 2283599)
How it was run: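 HCT-116 p53-bla cells (4000/well) plated 5 h, dosed with compound (217-fold DMSO dilution) for 16 h at 37 C; CCF4-AM substrate 2 h at room temperature. Activity is the 460/530 nm emission ratio (405 nm excitation), fitted in gain-of-signal direction versus DMSO.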

[5] = TOX21_p53_BLA_p5_viability: Viability Assessment in the Tox21 HCT-116 p53 Agonism Beta-lactamase Assay, Phase 5 (AID 2283600)
How it was run: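 Here cell health was gauged by ATP levels in wells holding 4000 cells, each treated 16 h with DMSO-delivered compounds at 217-fold dilution; reduced luminescence marked toxicity.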

[6] = target: Cellular tumor antigen p53 (Homo sapiens) (UniProt P04637); assay: TOX21_p53_BLA_p4_ratio: Tox21 HCT-116 p53 Agonism Beta-lactamase Assay, Ratio, Phase 4 (AID 2283601)
How it was run: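 HCT-116 p53 beta-lactamase reporter cells (4000/well) preincubated 5 h, then compound (217-fold dilution of DMSO stock) for 16 h at 37C. CCF4-AM substrate added 2 h at room temperature; 460/530 nm emission ratio fitted upward versus DMSO.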

[7] = test system: Brachyury (BRA) Protein Expression, Deisenroth Lab, TBXT (gene 6862); assay: CCTE_Deisenroth_DEVTOX-GLR_legacy_Bra: (Legacy) CCTE's DevTox GLR-Endo Assay Evaluation of Brachyury (BRA) Protein Expression, Deisenroth Lab (AID 2284329; active = hit-call score of the fitted dose curve at least 0.9, where 1 is the maximum; inactive = score below 0.9)
How it was run: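 Readout: percent Bra+ cells by high-content fluorescence imaging, Bra+ meaning mean intensity 5x BMAD over pluripotent control median. RUES2-GLR cells dosed twice over 48 h differentiation; DMSO-control median subtracted before concentration-response fitting.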

[8] = CCTE_Deisenroth_DEVTOX-GLR_legacy_CellCount: (Legacy) Viability Assessment in CCTE's DevTox GLR-Endo Assay, Deisenroth Lab (AID 2284331; active = hit-call score of the fitted dose curve at least 0.9, where 1 is the maximum; inactive = score below 0.9); details: actives raise or lower the signal
How it was run: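 Viability is taken from imaged nuclei counts in fixed RUES2-GLR cultures after 48 h of differentiation under two 24 h-spaced chemical exposures, 10 concentrations from 1 nM to 200 uM, gain or loss versus DMSO baseline.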

[9] = test system: SRY-box transcription factor 17 (SOX17) Protein Expression, Deisenroth Lab, SOX17 (gene 64321); assay: CCTE_Deisenroth_DEVTOX-GLR_legacy_Sox17: (Legacy) CCTE's DevTox GLR-Endo Assay Evaluation of SRY-box transcription factor 17 (SOX17) Protein Expression, Deisenroth Lab (AID 2284341; active = hit-call score of the fitted dose curve at least 0.9, where 1 is the maximum; inactive = score below 0.9); details: actives raise or lower the signal
How it was run: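 Endoderm-differentiation readout in RUES2-GLR human pluripotent cells at 48 h, concentrations spanning 1 nM - 200 uM. Sox17-positive cells divided by total cell count; gain or loss relative to DMSO solvent control, n=4 experimental replicates.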

[10] = test system: SRY-box transcription factor 2 (SOX2) Protein Expression, Deisenroth Lab, SOX2 (gene 6657); assay: CCTE_Deisenroth_DEVTOX-GLR_legacy_Sox2: (Legacy) CCTE's DevTox GLR-Endo Assay Evaluation of SRY-box transcription factor 2 (SOX2) Protein Expression, Deisenroth Lab (AID 2284346; active = hit-call score of the fitted dose curve at least 0.9, where 1 is the maximum; inactive = score below 0.9)
How it was run: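 Read-out: fraction of Sox2+ cells by high-content fluorescence imaging of fixed RUES2-GLR cells after 48 h differentiation with two 24 h-spaced exposures. Positivity cutoff 5x BMAD above endoderm control median; 0.2% DMSO median subtracted.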

[11] = test system: SRY-box transcription factor 2 (SOX2) Protein Expression, Deisenroth Lab, SOX2 (gene 6657); assay: CCTE_Deisenroth_DEVTOX-GLR_Endo_SOX2: CCTE's DevTox GLR-Endo Assay Evaluation of SRY-box transcription factor 2 (SOX2) Protein Expression, Deisenroth Lab (AID 2284412)
How it was run: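 Endpoint is percent SOX2-positive cells (SOX2+ count/total cells) minus 0.2% DMSO control, from high-content imaging of fixed, nuclear-stained RUES2-GLR cells. Dosing twice at 24 h intervals over 48 h differentiation, 1 nM–200 uM in 10 points.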

[12] = test system: SRY-box transcription factor 17 (SOX17) Protein Expression, Deisenroth Lab, SOX17 (gene 64321); assay: CCTE_Deisenroth_DEVTOX-GLR_Endo_SOX17: CCTE's DevTox GLR-Endo Assay Evaluation of SRY-box transcription factor 17 (SOX17) Protein Expression, Deisenroth Lab (AID 2284413; active = hit-call score of the fitted dose curve at least 0.9, where 1 is the maximum; inactive = score below 0.9)
How it was run: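 Human RUES2-GLR cells carrying an inducible fluorescent reporter are differentiated in defined media for 48 h and dosed twice, 24 h apart. After fixation and nuclear staining, imaging yields SOX17+ cell percentage relative to 0.2% DMSO-treated differentiated cells.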

[13] = CCTE_Deisenroth_DEVTOX-GLR_Endo_CellCount: Viability Assessment in CCTE's DevTox GLR-Endo Assay, Deisenroth Lab (AID 2284420; active = hit-call score of the fitted dose curve at least 0.9, where 1 is the maximum; inactive = score below 0.9)
How it was run: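 Measured 48 h after dosing: fluorescent nuclei counted by imaging in human RUES2-GLR cells under defined differentiation media, tested at 1 nM - 200 uM. Values are percent cell-count change relative to 0.2% DMSO.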

[14] = test system: Brachyury (BRA) Protein Expression, Deisenroth Lab, TBXT (gene 6862); assay: CCTE_Deisenroth_DEVTOX-GLR_Pluri_BRA: CCTE's DevTox GLR-Pluri Assay Evaluation of Brachyury (BRA) Protein Expression, Deisenroth Lab (AID 2284429)
How it was run: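 RUES2-GLR reporter line; 48 h mesoderm differentiation; two exposures, 24 h apart; 1 nM - 200 uM, 10 points; nuclear stain, high-content imaging, 5 fields/well; endpoint = %BRA+ cells of total count minus 0.2% DMSO; n=4.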

[15] = CCTE_Deisenroth_DEVTOX-GLR_Pluri_CellCount: Viability Assessment in CCTE's DevTox GLR-Pluri Assay Evaluation of Total Cell Counts, Deisenroth Lab (AID 2284430; active = hit-call score of the fitted dose curve at least 0.9, where 1 is the maximum; inactive = score below 0.9)
How it was run: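 Cytotoxicity readout: fluorescent nuclei counts by high-content imaging, expressed as percent change relative to 0.2% DMSO. Human RUES2-GLR pluripotent line differentiated 48 h, dosed twice at 24-h intervals across 1 nM - 200 uM (10 points).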

Measured: AC50

Chain of Cellular tumor antigen p53 (Homo sapiens) (P04637 whole entry, looked up): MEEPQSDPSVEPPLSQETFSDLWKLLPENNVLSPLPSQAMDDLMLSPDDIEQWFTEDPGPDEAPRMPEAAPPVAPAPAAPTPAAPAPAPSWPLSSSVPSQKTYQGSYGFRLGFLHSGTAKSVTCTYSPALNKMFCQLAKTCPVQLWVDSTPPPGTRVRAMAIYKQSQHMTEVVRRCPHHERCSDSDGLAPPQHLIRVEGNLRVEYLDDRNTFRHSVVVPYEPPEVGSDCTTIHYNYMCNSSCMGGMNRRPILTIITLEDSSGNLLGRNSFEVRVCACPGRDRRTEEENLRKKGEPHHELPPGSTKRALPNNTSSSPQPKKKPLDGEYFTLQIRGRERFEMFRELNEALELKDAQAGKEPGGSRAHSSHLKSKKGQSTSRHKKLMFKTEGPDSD

Cc1ccc(C(=O)O)cc1
inactive: [1] | [2] | [3] | [4] | [5]

CCN(CC)CCOCCOC(=O)C1(c2ccccc2)CCCC1
inactive: [1] | [2] | [3] | [5] | [6]

CCN(CCCCOC(=O)c1ccc(OC)c(OC)c1)C(C)Cc1ccc(OC)cc1 (stereo not given)
inactive: [1] | [2] | [3] | [6]

CCCC(=O)O[C@]1(C(=O)COC(=O)CC)[C@@H](C)C[C@H]2[C@@H]3CCC4=CC(=O)C=C[C@]4(C)[C@@]3(F)[C@@H](O)C[C@@]21C
inactive: [1] | [2] | [3] | [5]

Cc1cc(-c2ccc(N=Nc3c(S(=O)(=O)O)cc4cc(S(=O)(=O)O)cc(N)c4c3O)c(C)c2)ccc1N=Nc1c(S(=O)(=O)O)cc2cc(S(=O)(=O)O)cc(N)c2c1O
inactive: [1] | [5]
active: [2] 16.3 µM | [3] 20.6 µM

Cc1ccc(/C(=C\CN2CCCC2)c2cccc(/C=C/C(=O)O)n2)cc1
inactive: [1] | [2] | [3] | [6]

CC1(C)S[C@@H]2[C@H](NC(=O)C(c3ccccc3)S(=O)(=O)O)C(=O)N2[C@H]1C(=O)O (stereo not given in full)
inactive: [1] | [2] | [3] | [6]

C=C(C)C(=O)OCCCCCCCCCCOC(=O)C(=C)C
inactive: [1] | [2] | [4]

O=C1O[C@H]2[C@H](O)[C@@H]1OC(O)[C@H]2O (stereo not given in full)
inactive: [1] | [2] | [3] | [5] | [6]

CC(C)Nc1cccnc1N1CCN(C(=O)c2cc3cc(NS(C)(=O)=O)ccc3[nH]2)CC1
inactive: [1] | [2] | [3] | [5] | [6]

CCCCCN=C(N)N/N=C/c1c[nH]c2ccc(OC)cc12
active: [8] 5.09 µM | [9] 5.47 µM | [11] 100 µM | [12] 5.27 µM | [13] 5.15 µM | [14] 5.27 µM | [15] 7.83 µM
inactive: [1] | [2] | [3] | [6] | [7] | [10]

CCCCCCCCCCCCCCCC(=O)OC[C@@H](NC(=O)C(Cl)Cl)[C@H](O)c1ccc([N+](=O)[O-])cc1
inactive: [1] | [2] | [3] | [5]

O=C(OCC1(COC(=O)c2cccnc2)CCCC(COC(=O)c2cccnc2)(COC(=O)c2cccnc2)C1O)c1cccnc1
inactive: [1] | [2] | [3] | [5]

O=c1[nH][nH]c(=O)c2cc([N+](=O)[O-])ccc12
inactive: [1] | [2] | [3] | [5]

Cn1c(N)c(N=O)c(=O)n(C)c1=O
inactive: [1] | [2] | [3] | [5]

c1cc(CN2CCCCC2)cc(OCCCNc2nc3ccccc3s2)c1
inactive: [1] | [2] | [3] | [5]

CN(C)c1cc(NC(=O)CNC(C)(C)C)c(O)c2c1C[C@H]1C[C@H]3[C@H](N(C)C)C(=O)C(C(N)=O)=C(O)[C@@]3(O)C(=O)C1=C2O
inactive: [1] | [2] | [3] | [5]
